Assay results: PubChem BioAssay (Tox21)
Records with an inconclusive call do not appear. Activity calls are given as the source filed them. The call rests on the fitted dose curve; in most records, active means well fitted activation curve with a large enough effect in the signal ratio in the repeat runs (not every such curve was filed as active); inconclusive means weak or mixed curves, or effect the other way; inactive means no such curve, though single readings can be large or run the other way; the % refers to the signal ratio.

target: Peroxisome proliferator-activated receptor gamma (Homo sapiens) (UniProt P37231); assay: qHTS assay to identify small molecule agonists of the peroxisome proliferator-activated receptor gamma (PPARg) signaling pathway (AID 743094); details: HEK293H PPARg-UAS-bla, beta-lactamase FRET ratio, 17 h; series mostly up to 57 µM
Text: U.S. Tox21 Program National Center for Advancing Translational Sciences [NCATS] NIH Chemical Genomics Center [NCGC] U.S. Environmental Protection Agency [EPA] National Institutes of Environmental Health Sciences [NIEHS] National Toxicology Program [NTP] U.S. Food and Drug Administration [FDA] Tox21 Assay Overview: The peroxisome proliferator-activated receptors (PPARs) are lipid-activated transcription factors of the nuclear receptor superfamily with three distinct subtypes namely PPAR alpha, PPAR delta (also called PPAR beta) and PPAR gamma (PPARg). All these subtypes heterodimerize with Retinoid X receptor (RXR) and these heterodimers regulate transcription of various genes. PPAR-gamma receptor (glitazone receptor) is involved in the regulation of glucose and lipid metabolism. To identify the compounds that activate PPAR-gamma signaling, GeneBLAzer PPAR gamma UAS-bla HEK293H cell line (Invitrogen, Carlsbad, CA, USA) containing a beta-lactamase reporter gene under control of the control of an upstream activator sequence (UAS) stably integrated into HEK293H cells was used to screen Tox21 compound library.
Tox21 Assay Protocol Summary: PPARg-bla cells were dispensed at 3000 cells/6uL/well in 1536-well black wall/clear bottom plates using a Multidrop Combi (Thermo Fisher Scientific, Waltham, MA) dispenser. After the assay plates were incubated at 37C and 5% CO2 for 5 h, 23 nL of compounds dissolved in DMSO, positive controls or DMSO only was transferred to the assay plate by a Pintool station (Kalypsys, San Diego, CA). The assay plates were incubated at 37C for 17 h. After 1 uL of LiveBLAzerTM B/G FRET substrate was added using a Bioraptr Flying Reagent Dispenser (FRD) workstation (Beckman Coulter, Indianapolis, IN, USA), the plates were incubated at room temperature for 1 h, and fluorescence intensity was measured by an Envision plate reader (PerkinElmer, Shelton, CT).

Peroxisome proliferator-activated receptor gamma (Homo sapiens), sequence (P37231 whole entry, looked up): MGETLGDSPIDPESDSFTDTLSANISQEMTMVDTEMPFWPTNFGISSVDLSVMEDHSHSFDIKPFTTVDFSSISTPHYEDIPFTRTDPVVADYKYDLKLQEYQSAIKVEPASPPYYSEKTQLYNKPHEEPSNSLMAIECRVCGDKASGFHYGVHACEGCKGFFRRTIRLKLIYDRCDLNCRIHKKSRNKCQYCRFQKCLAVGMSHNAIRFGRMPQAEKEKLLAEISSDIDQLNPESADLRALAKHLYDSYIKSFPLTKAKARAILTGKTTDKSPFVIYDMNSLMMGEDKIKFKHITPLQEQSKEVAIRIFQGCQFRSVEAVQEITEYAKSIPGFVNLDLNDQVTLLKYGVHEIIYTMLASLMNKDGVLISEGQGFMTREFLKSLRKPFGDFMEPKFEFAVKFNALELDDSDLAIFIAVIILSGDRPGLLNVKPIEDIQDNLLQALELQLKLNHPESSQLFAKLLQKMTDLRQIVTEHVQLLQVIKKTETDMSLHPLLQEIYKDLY

| Structure (SMILES) | outcome |
| --- | --- |
| CCOP(=O)(CN(CCO)CCO)OCC | inactive |
| ClCOCCl | inactive |
| [O-][Br+2]([O-])O | inactive |
| O=C(O)CBr | inactive |
| OCC(Cl)CCl (stereo not given) | inactive |
| C[N+]1(C)CCCCC1 | inactive |
| Cc1cc(OC(=O)N(C)C)nn1C(=O)N(C)C | inactive |
| CC(=NC#N)N(C)Cc1ccc(Cl)nc1 | inactive |
| CNC(=O)NC(O)C(Cl)(Cl)Cl (stereo not given) | inactive |
| CC(C)c1ccc(O)cc1 | inactive |
| C=C(C)[C@H]1CN[C@H](C(=O)O)[C@H]1CC(=O)O | inactive |
| CCOc1cc(OP(=S)(OC)OC)nc(CC)n1 | inactive |
| CC(Cl)(Cl)Cl | inactive |
| ClC1=C(Cl)C2(Cl)C(CBr)CC1(Cl)C2(Cl)Cl (stereo not given) | inactive |
| CC(C)(C)C(=O)Cl | inactive |
| CCN(CC)C1CCCCC1 | inactive |
| O=C(CCl)NCO | inactive |
| C[C@@H](N)[C@@H](O)c1ccccc1 | inactive |
| CCOC(=O)CCl | inactive |
| CC(C)(C)NC[C@H](O)c1ccc(O)cc1Cl | inactive |

| Structure (SMILES) | outcome |
| --- | --- |
| C(COCC1CO1)OCC1CO1 (stereo not given) | inactive |
| CC(=O)CN(CC(C)=O)N=O | inactive |
| ClC(Cl)(Cl)Cl | inactive |
| NC(=O)OCCCc1ccccc1 | inactive |
| N[C@@H]1C[C@H]1c1ccccc1 | inactive |
| C=C(Cl)CCl | inactive |
| Cc1ccc2c(c1)C1CN(C)CCC1N2 (stereo not given) | inactive |
| O=C(Cl)C(Cl)Cl | inactive |
| C=C(Cl)CSC(=S)N(CC)CC | inactive |
| CC(C)[C@]12CC(=O)[C@H](C)[C@H]1C2 | inactive |
| C=CC=O | inactive |
| c1cncc([C@@H]2CCCCN2)c1 | inactive |
| CC(Cc1ccccc1)NCCn1cnc2c1c(=O)n(C)c(=O)n2C (stereo not given) | inactive |
| CN(CCO)CCO | inactive |
| CCCCCCCC(=O)Cl | inactive |
| CC(C)[N+](C)(CCC(C(N)=O)(c1ccccc1)c1ccccc1)C(C)C | inactive |
| C[C@H](CN1CCOCC1)C(C(=O)N1CCCC1)(c1ccccc1)c1ccccc1 | inactive |
| Clc1ccc(C(Cl)(Cl)Cl)cn1 | inactive |
| O=C(Cl)OCc1ccccc1 | inactive |
| Cc1ccc(Cl)c(O)c1 | inactive |
